This note sets out measurements from ChEMBL document CHEMBL1201862, “PubChem BioAssay data set” (2004).

About 750 (4.2%) of roughly 18,000 compounds were called active. Inconclusive results (about 13%) are left out. The rule behind the calls is not given here. Only a selection was taken, and actives are over-represented in it overall.

The experiment is described as follows: qHTS for Inhibitors of binding or entry into cells for Lassa Virus.
In the case of `CC12C(=O)OC(=O)C1(C)C1CCC2O1` (stereo unspecified), the Potency was 562 µM (active).
